MOR-DOR inv ag: inverse agonists of MOR-DOR heterodimerization, primary screen, cell-based, luminescence; Mu-type opioid receptor (Homo sapiens) + Delta-type opioid receptor (Homo sapiens), …; cell-based MOR-DOR heterodimer luminescence, inverse agonism; inhibition, % at 9.3 µM; 340,000 compounds, 0.21% hits; in the data active = inhibition above about 22%, passing the limit was not always enough;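 note: 0% = cells with DMSO and 100% = wells without cells with DMSO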
Target sequence (P35372 whole entry, looked up): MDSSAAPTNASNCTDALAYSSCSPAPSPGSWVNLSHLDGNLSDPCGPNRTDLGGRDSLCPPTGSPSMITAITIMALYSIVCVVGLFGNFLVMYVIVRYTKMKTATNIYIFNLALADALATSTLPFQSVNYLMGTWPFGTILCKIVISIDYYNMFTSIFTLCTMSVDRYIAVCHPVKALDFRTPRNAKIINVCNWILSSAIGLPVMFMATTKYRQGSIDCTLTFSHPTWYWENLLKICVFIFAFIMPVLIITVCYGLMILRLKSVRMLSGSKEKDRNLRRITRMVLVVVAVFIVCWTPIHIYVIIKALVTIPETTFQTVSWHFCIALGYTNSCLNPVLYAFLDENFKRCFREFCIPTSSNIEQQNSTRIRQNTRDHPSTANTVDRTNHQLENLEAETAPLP
Target sequence (P41143 whole entry, looked up): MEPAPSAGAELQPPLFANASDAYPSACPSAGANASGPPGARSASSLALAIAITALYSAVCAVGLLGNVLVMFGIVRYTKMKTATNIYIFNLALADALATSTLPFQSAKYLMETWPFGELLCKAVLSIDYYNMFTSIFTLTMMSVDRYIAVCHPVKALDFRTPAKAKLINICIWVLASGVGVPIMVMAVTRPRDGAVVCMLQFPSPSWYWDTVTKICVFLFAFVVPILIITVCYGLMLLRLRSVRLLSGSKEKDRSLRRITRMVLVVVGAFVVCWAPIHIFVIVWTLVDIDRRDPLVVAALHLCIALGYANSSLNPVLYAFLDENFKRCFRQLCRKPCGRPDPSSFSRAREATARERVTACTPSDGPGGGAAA
HTR5A ag ctr: HTR5A agonists in luminescence cell assay, primary screen, counter-screen for OPRM1-OPRD1 heterodimer agonist project, full-deck HTS; activation, % at 9.3 µM; cell-based; 340,000 compounds, 0.61% hits; in the data active = activation mostly above about 9.5%, no sharp cut-off; inactive = mostly below about 7.6%;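 note: 0% = cells with vehicle only and 100% = reference agonist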
OPRM1-OPRD1 ag: agonists of OPRM1-OPRD1 heterodimerization, primary screen, cell-based, luminescence. Mu-type opioid receptor (Homo sapiens) + Delta-type opioid receptor (Homo sapiens), …. cells. activation, % at 9.3 µM. 340,000 compounds, 0.3% hits; in the data active = activation above about 18%;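 note: 0% = vehicle-treated cells and 100% = reference agonist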
HTR5A inv ag: HTR5A inverse agonists in luminescence cell assay, primary screen, counter-screen for OPRM1-OPRD1 heterodimer inverse agonist project, full-deck HTS | inhibition, % at 9.3 µM | AID 504634, 2011 | 5-hydroxytryptamine receptor 5A (Homo sapiens), P47898 | HTR5A cell line, inverse agonism | 340,000 compounds, 0.083% hits; in the data active = inhibition mostly above about 23%, no sharp cut-off; inactive = mostly below about 18%;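 note: 0% = cells with DMSO and 100% = no-cell wells with DMSO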
Numbers without * were called inactive; i = inactive. Hits are enriched below; roughly 1.1% of the tested compounds scored in any of these assays.

SMILES | MOR-DOR inv ag | HTR5A ag ctr | OPRM1-OPRD1 ag | HTR5A inv ag
CC(C)CNC(=O)c1cccc2c1-c1ccccc1C2=O | 7 | 3 | -1 | -10
Cc1cccc(C(=O)OCC(=O)N(CC(C)C)c2c(N)n(Cc3ccccc3)c(=O)[nH]c2=O)c1O | 12 | -2 | -2 | 4
COC(=O)C(C(=O)NCC1CCCO1)C1CCCCCC1 (configuration not stated) | 1 | 8 | 0 | -24
CCC(CC)NC(=O)Cc1ccccc1[N+](=O)[O-] | 10 | -9 | -2 | 19
Cc1nc(S(=O)(=O)Cc2ccccc2Cl)nc2c1CCC2 | 3 | -2 | 0 | 6
Cc1ccc(Cl)cc1N1CCN(C(=O)c2noc(C(C)C)c2[N+](=O)[O-])CC1 | -276 | 42* | 52* | -172
CC(=O)N(Cc1cc2ccccc2[nH]c1=O)c1ccc(C)cc1 | 6 | 9.7* | -1 | -36
O=C1Nc2ccccc2C1=Nc1ccc(Cl)cc1 | 64* | -4 | -14 | 14
O=C(Nc1nnc(Cc2c[nH]c3ccccc23)s1)c1ccc(Cl)cc1Cl | -20 | 7 | 4 | 8
CSc1ccc(/C=C/C(=O)OCC(=O)c2ccc[nH]2)cc1 | -5 | 13* | 1 | 13
CCc1c(C)nc2ncnn2c1N1CCCC(C(=O)Nc2ccc(NC(C)=O)cc2)C1 (configuration not stated) | -10 | 13* | 2 | -26
COc1ccc(C(=O)NCC(=O)NCC(c2ccco2)N(C)C)cc1OC (configuration not stated) | -2 | -4 | 0 | 13
O=C(N[C@@H](Cc1ccccc1)C(=O)OCc1ccccc1)c1nc[nH]c1C(=O)N1CCN(c2ccccc2)CC1 | -16 | 13* | 3 | -32
Cc1cc(C)c(C#N)c(SCC(O)CS(=O)(=O)Cc2ccccc2)n1 (configuration not stated) | -1 | 12* | 0 | -5
COc1ccc(C(=O)c2sc3nc(-c4ccccc4)ccc3c2N)cc1OC | -58 | 18* | 10 | -10
CSCC(C)N1CCC(CCC(=O)NC2CC2)CC1 (configuration not stated) | 20 | 12* | -4 | 9
COc1cc(/C=C/C(=O)OCC(=O)c2ccc(S(=O)(=O)N3CCCCC3)cc2)cc(OC)c1OC | 18 | 6 | -4 | -15
CC(=O)N1CCC(=O)Nc2ccc([N+](=O)[O-])cc21 | 16 | 1 | -3 | -6
O=C1C2C3CCC(C3)C2C(=O)N1c1ccc(OS(=O)(=O)c2ccccc2)cc1 (configuration not stated) | -13 | 13* | 3 | -2
CCN1CCN(Cc2ccc(NC(=O)c3cc(NC(=O)c4cnn(-c5ccccc5)c4N)cc(OC)c3)cc2C(F)(F)F)CC1 | 1 | 12* | 0 | -18
CC(C)N(C(=O)[C@H]1C[C@H](CC(=O)NCC23CC4CC(CC(C4)C2)C3)C(=O)N2CCc3c([nH]c4ccc(Cl)cc34)[C@]12C)C(C)C | -8 | 4.2* | 2 | -14
O=C(CN(C1CCCCC1)S(=O)(=O)c1ccc(Cl)cc1)NCc1cccnc1 | 9 | 13* | -2 | -1
NC(=O)c1ccccc1NC(=O)CS(=O)(=O)Cc1ccccc1 | -18 | 9.6* | 3 | -9
O=C1OCCN1C(=O)[C@H]1[C@H](c2ccc(Cl)cc2)C(c2ccc(F)cc2)=NN1c1ccccc1 | -29 | 4 | 6 | -16
Cc1ccc(-n2[nH]c(C)c(/C=N/NC(=O)c3ccc(O)cc3O)c2=O)cc1 | 19 | -1 | -4 | 2
SMILES | MOR-DOR inv ag | HTR5A ag ctr | OPRM1-OPRD1 ag | HTR5A inv ag
CCC(CC)NC(=O)c1cccc(NC(=O)C(C)C)c1 | -11 | -1 | 2 | 3
Cc1cc(Nc2nc3ccccc3nc2Cl)n(-c2ccc([N+](=O)[O-])cc2)n1 | 8 | -8 | -1 | 38*
Cc1cccc(C(=O)NC(C)C(=O)NC(c2nc3ccccc3[nH]2)C(C)C)c1 (configuration not stated) | 12 | 4 | -3 | 6
Cn1c(-c2ccccc2)c(C(=O)CCl)c2ccccc21 | -233 | 44* | 42* | -123
COc1ccc(/C=N/NC(=O)C(C)Sc2ccccn2)cc1[N+](=O)[O-] (configuration not stated) | 16 | 11* | -3 | 22
COc1ccc(NC(=O)CC2C(=O)N(c3ccc(Cl)cc3)C(=S)N2NC(=O)c2cccc(F)c2)cc1 (configuration not stated) | -1 | 0 | 0 | -6
CCCCNCC1C(Oc2ccc(Cl)cc2)C(=O)N1c1ccccc1C (configuration not stated) | -80 | 12* | 11 | 4
CCCCSCCCNC(=O)C1CCC(CNS(=O)(=O)c2ccccc2)CC1 (configuration not stated) | -11 | 12* | 2 | -49
Oc1ccc(-c2csc(Nc3ccc4c(c3)OCO4)n2)c(O)c1 | -20 | 0 | 4 | 6
c1ccc(CNc2nc(NCc3ccccc3)c3ccccc3n2)cc1 | -205 | 19* | 40* | -48
CC(C)c1cc(C(=O)NNC(=S)NCc2ccco2)c(O)c(C(C)C)c1 | -74 | 10* | 15 | -26
Cc1ccc(NC(=O)NNC(=O)COc2ccc(Cl)cc2)cc1 | 0 | 3 | 0 | -35
COC(=O)/C(N=Nc1cccc(C(F)(F)F)c1)=C(\C)O | -10 | 0 | 2 | -20
CC(CCNC(=O)c1ccccc1)(CCNC(=O)c1ccccc1)[N+](=O)[O-] | 14 | 2 | -3 | -6
COc1ccc(C(C(=O)NC2CCCCC2)N(C(=O)CCl)c2cccc(Cl)c2)cc1 (configuration not stated) | i | 86* | 94* | -107
CCOc1ccc(Oc2ccccc2NC(=O)CN2C(=O)NC3(CCCC3)C2=O)cc1 | 7 | 6 | -1 | -15
O=P(O)(COc1ccccc1)COc1ccccc1 | 9 | -3 | -2 | 8
CN(C)C(/C=C/Nc1ccccc1F)=C(C#N)C#N | 13 | -3 | -2 | -8
O=C(NC(c1ccc(Cl)cc1)c1c(O)ccc2ccccc12)c1ccccc1 (configuration not stated) | 9 | -1 | -2 | -3
N#Cc1ccc(-c2csc(NC(=O)C3CC3)n2)cc1 | -3 | 2 | 1 | -7
CSc1ccccc1NC(=O)c1cc(-c2cccnc2)nc2ccc(Br)cc12 | -1 | 13* | 0 | -33
CC(C)(O)C#Cc1ccc(C(=O)N2CCC(CCC(=O)NC3CC3)CC2)cc1 | 16 | 0 | -3 | 0
Cc1c(C(=O)OCC(=O)NCc2ccccc2)oc2ccccc12 | -4 | -1 | 1 | 3
O=C1NC[C@@H](c2ccccc2)OC(=O)[C@@H](Cc2ccc(F)cc2)C/C=C\C[C@@H]1CC(=O)N(CCO)Cc1ccccc1 | 37* | -19 | -7 | 48*
O=C1c2ccccc2-c2onc3ccc(N4CCCC4)c1c23 | -97 | 6 | 19* | -4
SMILES | MOR-DOR inv ag | HTR5A ag ctr | OPRM1-OPRD1 ag | HTR5A inv ag
N#Cc1nc(Nc2cc(F)cc(F)c2)c2ncn(CC(F)F)c2n1 | -27 | 4 | 5 | -12
Cc1nc2ccc(NC(=O)[C@@H](NC(=O)c3c(F)cccc3F)C(C)C)cc2s1 | 12 | 0 | -3 | 0
CCOC(=O)/C=C/C(=O)Nc1cc(S(=O)(=O)Nc2ccc(OC)cc2)ccc1N1CCOCC1 | 10 | -3 | -2 | -3
O=C(CN1CCOCC1)Nc1ncc(Cc2ccccc2Cl)s1 | 7 | 5 | -1 | 1
CC1CCN(CCCn2c(=S)[nH]c3c(sc4ccc([N+](=O)[O-])cc43)c2=O)CC1 | -8 | 9.7* | 2 | -27
CC(C)(C)c1nn(-c2ccccc2)c2[nH]c(=O)c(CNCc3ccc4c(c3)OCO4)cc12 | -36 | 12* | 6 | -28
